Records with an inconclusive call do not appear. Entries that show only a call come without a potency. The source made the active and inactive calls. Calls follow the shape of the dose curve; as a rule, active = well fitted curve in the direction sought with a large enough effect; inconclusive = small, poorly fitted or top-dose-only effect, or another doubt; inactive = no such curve, though single readings can be large; an effect the other way counts as inactive or inconclusive.

The results in this text go back to PubChem BioAssay (NCATS).

Sequence of Cytochrome P450 2D6 (Homo sapiens) (P10635 whole entry, looked up): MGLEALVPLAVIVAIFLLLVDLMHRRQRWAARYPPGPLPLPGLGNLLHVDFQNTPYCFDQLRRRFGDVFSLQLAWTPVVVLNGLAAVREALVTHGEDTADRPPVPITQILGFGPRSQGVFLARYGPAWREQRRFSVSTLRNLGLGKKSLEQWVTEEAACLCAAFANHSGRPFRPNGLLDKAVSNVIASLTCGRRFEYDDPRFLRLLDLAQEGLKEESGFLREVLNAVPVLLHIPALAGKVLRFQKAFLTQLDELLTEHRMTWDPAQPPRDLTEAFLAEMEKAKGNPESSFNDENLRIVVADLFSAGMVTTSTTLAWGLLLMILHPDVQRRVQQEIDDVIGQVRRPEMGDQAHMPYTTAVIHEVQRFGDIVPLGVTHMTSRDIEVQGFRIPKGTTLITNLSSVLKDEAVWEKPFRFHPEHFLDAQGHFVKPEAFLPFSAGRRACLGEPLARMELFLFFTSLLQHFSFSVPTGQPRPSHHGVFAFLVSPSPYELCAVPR

For one experiment, the target named is Cytochrome P450 3A4 (Homo sapiens) (UniProt P08684). The experiment can be described thus: qHTS Assay for Activators of Cytochrome P450 3A4 (AID 885). Also: nearly all actives have a fitted effect of over 65% in size. The note with it: recombinant CYP3A4, Luciferin-PPXE luminescence, 60 min; series mostly up to 57.1 µM. The method, boiled down: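 20nM CYP3A4 + 25uM Luciferin-PPXE (=KM), 200mM KPO4; cpd 10 min RT; NADPH regen, 60 min RT; stop w/ detection buffer, 20 min; luminescence. Normalized to 57 uM ketoconazole.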
Sequence of Cytochrome P450 3A4 (Homo sapiens) (P08684 whole entry, looked up): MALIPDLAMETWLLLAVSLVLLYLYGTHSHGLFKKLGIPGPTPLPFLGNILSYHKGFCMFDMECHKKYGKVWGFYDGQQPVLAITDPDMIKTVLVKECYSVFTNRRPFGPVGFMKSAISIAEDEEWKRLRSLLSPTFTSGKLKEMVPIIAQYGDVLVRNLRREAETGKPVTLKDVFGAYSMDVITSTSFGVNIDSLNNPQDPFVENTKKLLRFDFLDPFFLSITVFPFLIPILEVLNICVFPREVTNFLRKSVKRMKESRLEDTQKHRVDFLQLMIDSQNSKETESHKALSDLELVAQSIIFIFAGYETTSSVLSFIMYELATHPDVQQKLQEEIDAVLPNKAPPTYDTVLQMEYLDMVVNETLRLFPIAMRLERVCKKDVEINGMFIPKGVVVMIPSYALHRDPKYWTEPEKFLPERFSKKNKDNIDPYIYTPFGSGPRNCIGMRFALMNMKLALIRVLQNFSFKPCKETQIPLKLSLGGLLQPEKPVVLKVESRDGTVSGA
Consider `C/C(CCN1CCc2nc(-c3ccccc3)c(-c3ccccc3)cc2C1)=N\O[C@@H](C)c1cc(-c2c(C)cc(C)cc2C)no1`, for which the activity change, positive = activation is -63.5% [at 11.4 µM] (inactive).

Turning to `CCCCCC(=O)O[C@@]1(C(C)=O)CCC2C3CCC4=CC(=O)CC[C@@]4(C)C3CC[C@]21C` (some centres undefined), the Potency entry is “inactive”. For the compound `COC(=O)CC1[C@@]2(C)C[C@]34OC5(C)OC6(C7CC(=O)OC(c8ccoc8)[C@]7(C)CCC6(O5)[C@]13C)C(OC(C)=O)[C@]4(OC(C)=O)C2OC(C)=O` (some centres undefined), the Potency entry is “inactive”. As for `CO[C@H]1COC(=O)C/C=C\[C@@H](C)COC(=O)[C@@H](OCc2ccccc2)/C=C\[C@@H]1C`, the activity change, positive = activation was -63.8% [at 11.4 µM] (inactive). `C/C(CCN1CCCCc2nc(C)c(C)cc21)=N\OC[C@@H](C)[C@H](OCc1ccccc1)C(C)C`: the activity change, positive = activation is -49.2% [at 11.4 µM] (inactive).

With `C/C(CCC(=O)OC[C@@H]1O[C@H](C#Cc2ccccc2)C=C[C@@H]1Oc1ccc(C)cc1)=N/OC[C@@H](C)[C@H](OCc1ccccc1)C(C)C`, the activity change, positive = activation was -45.8% [at 11.4 µM] (inactive). In the case of `COc1c(CC(=O)c2cc3c(cc2O)OC(C)(C)C(O)C3)ccc2c1C=CC(C)(C)O2` (centres undefined), the Potency entry is “inactive”.

Another experiment concerns the target Cytochrome P450 2D6 (Homo sapiens) (UniProt P10635). The experiment in a line: qHTS Assay for Inhibitors and Substrates of Cytochrome P450 2D6 (AID 891). Also: nearly all actives have a fitted effect of over 60% in size. Also: potency is read from the fitted curve at half-maximal effect. The note with it: recombinant CYP2D6, luciferin-ME EGE luminescence; series mostly up to 11.4 µM. The method, boiled down: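 Human CYP2D6 (5 nM) with 30 uM Luciferin-ME EGE (at Km) in 100 mM KPO4, compound preincubated 10 min, then NADPH regeneration system for 60 min at room temperature. Luciferin read by luminescence; normalized to 1.43 uM quinidine.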
On to `CC(=O)OC[C@H]1O[C@@H](ON=C(C)C)[C@H](OC(C)=O)[C@@H](OC(C)=O)[C@H]1OC(C)=O`, for which the Potency is 3.16 µM (active).

As for `CCOC(=O)N/N=C1/C[C@@H](O)[C@@H](O)[C@@H]2[C@@H]3C(=O)N(Cc4ccccc4)C(=O)[C@H]3CC[C@@H]12`, the Potency entry is “inactive”. Consider `CC(C)[C@H](NC(=O)OC(C)(C)C)[C@@H](O)CC(=O)OC(C)(C)C`, for which the Potency was 3.16 µM (active). On the same count and under the same terms, then `CC(C)=NOC[C@@H](O)COCc1ccco1`, with “inactive”; and `CCc1cc2c(nc1CC)CCN(CC/C(C)=N/O[C@@H]1O[C@H](COC(C)=O)[C@H](OC(C)=O)[C@H](OC(C)=O)[C@H]1OC(C)=O)C2`, with 3.98 µM (active). On to `CC(=O)OC[C@@H]1O[C@H](C/C=N\O[C@@H]2O[C@H](COC(C)=O)[C@@H](OC(C)=O)[C@H](OC(C)=O)[C@H]2OC(C)=O)C=C[C@@H]1OC(C)=O`, for which the Potency was 3.98 µM (active). Take `CCOC(=O)CCN1C(=O)[C@H]2[C@H]3[C@H](O)[C@H](O)C/C(=N/O[C@@H]4O[C@@H](COC(C)=O)[C@@H](OC(C)=O)[C@@H](OC(C)=O)[C@H]4OC(C)=O)[C@@H]3CC[C@@H]2C1=O`: the Potency was 3.16 µM (active).

Regarding `CC(=O)OC[C@H]1O[C@@H](O/N=C\[C@@H](C)[C@H](OCc2ccccc2)C(C)C)[C@H](OC(C)=O)[C@@H](OC(C)=O)[C@H]1OC(C)=O`, the Potency is 3.98 µM (active). The same measure, in the same setting: then `CC(=O)OC[C@@H]1O[C@@H](O/N=C2/C[C@@H](O)[C@@H](O)[C@@H]3[C@@H]4C(=O)N(Cc5ccccc5)C(=O)[C@H]4CC[C@H]23)[C@H](OC(C)=O)[C@H](OC(C)=O)[C@@H]1OC(C)=O`, with 3.16 µM (active).

Take `CO[C@@H]1COC(=O)CCC[C@@H](C)[C@H](OC)COC(=O)CCC[C@H]1C`: the Potency result is “inactive”. Regarding `CC(=O)OC[C@@H]1O[C@@H](O/N=C2/C[C@@H](O)[C@@H](O)[C@@H]3[C@@H]4C(=O)N(C5CCCCC5)C(=O)[C@H]4CC[C@H]23)[C@H](OC(C)=O)[C@H](OC(C)=O)[C@@H]1OC(C)=O`, the Potency is 3.98 µM (active). Regarding `COC(=O)C/C=C\[C@@H](C)[C@@H](/C=N\OC[C@@H](O)COCc1ccco1)OC`, the Potency entry was “inactive”. With `O=C(N/N=C1/C[C@@H](O)[C@@H](O)[C@@H]2[C@@H]3C(=O)N(Cc4ccccc4)C(=O)[C@H]3CC[C@H]12)OCc1ccccc1`, the Potency entry was “inactive”.

As to `CCOC(=O)OCC1OC(C#Cc2ccccc2)C=CC1OC(=O)OCC` (centres undefined), the Potency result was “inactive”. Take `CO[C@H]1COC(=O)CCC[C@H](C)[C@H](OC)COC(=O)C/C=C\[C@@H]1C`: the Potency entry was “inactive”. Still for that read-out and setting: with `CC(C)c1ccc2c(c1)CC[C@@H]1[C@@](C)(CN)CCC[C@@]21C` the figure was 1 µM (active). Regarding `CC(C)=CCC/C(C)=C/CO/N=C1/C[C@@H](O)[C@@H](O)[C@@H]2[C@@H]3C(=O)N(C(C)(C)C)C(=O)[C@H]3CC[C@H]12`, the Potency result is “inactive”.

In the case of `CCOC(=O)CCN1C(=O)[C@H]2[C@H]3[C@H](O)[C@H](O)C/C(=N/O[C@@H]4O[C@@H](COC(C)=O)[C@@H](OC(C)=O)[C@@H](OC(C)=O)[C@H]4OC(C)=O)[C@H]3CC[C@@H]2C1=O`, the Potency was 3.16 µM (active). The same measure, in the same setting: then `CCOC(=O)N/N=C1/C[C@@H](O)[C@@H](O)[C@@H]2[C@@H]3C(=O)N(C4CCCCC4)C(=O)[C@H]3CC[C@@H]12`, with “inactive”; and `CCN1C(=O)[C@H]2[C@@H]3[C@H](O)C=CC(=O)[C@H]3CC[C@H]2C1=O`, with “inactive”; and `O=C1[C@@H]2[C@H]3[C@H](O)[C@H](O)C/C(=N/OCc4ccccc4)[C@@H]3CC[C@H]2C(=O)N1c1ccc(F)cc1F`, with “inactive”. Regarding `CO[C@@H]1COC(=O)CC=C[C@@H](C)[C@@H]2C=C[C@H](O)[C@@H](COC(=O)[C@H](C)NC(=O)CC=C[C@H]1C)O2`, the Potency entry is “inactive”. As for `CCOC(=O)OCC1OC(C#Cc2ccc(Br)cc2)C=CC1OC(=O)OCC` (centres undefined), the Potency entry is “inactive”. Same read-out and setting: with `CC(=O)OC[C@@H]1O[C@@H](O/N=C2/C[C@@H](O)[C@@H](O)[C@@H]3[C@@H]4C(=O)N(Cc5ccccc5)C(=O)[C@H]4CC[C@@H]23)[C@H](OC(C)=O)[C@H](OC(C)=O)[C@@H]1OC(C)=O` the figure was 3.98 µM (active); with `CC(=O)OC[C@@H]1O[C@@H](O/N=C2/C[C@@H](O)[C@@H](O)[C@@H]3[C@H]4C(=O)N(c5ccc(F)cc5F)C(=O)[C@@H]4CC[C@H]23)[C@H](OC(C)=O)[C@H](OC(C)=O)[C@@H]1OC(C)=O`, 3.16 µM (active); with `CC(C)=CCC/C(C)=C/CO/N=C1/C[C@@H](O)[C@@H](O)[C@@H]2[C@@H]3C(=O)N(C[C@@H]4CCCO4)C(=O)[C@H]3CC[C@@H]12`, “inactive”. Take `C#CCCCO/N=C1/[C@H]2O[C@@H]2[C@@H](O)[C@H]2[C@H]1CCn1c(=O)n(C)c(=O)n12`: the Potency entry was “inactive”. With `CCN1C(=O)[C@H]2[C@H]3[C@H](O)[C@H](O)C/C(=N/O[C@@H]4O[C@H](COC(C)=O)[C@@H](OC(C)=O)[C@H](OC(C)=O)[C@H]4OC(C)=O)[C@@H]3CC[C@@H]2C1=O`, the Potency was 3.98 µM (active). As for `CC(C)(C)N1C(=O)[C@H]2[C@@H]3[C@H](O)[C@H](O)CC(=O)[C@H]3CC[C@H]2C1=O`, the Potency result was “inactive”. Same read-out and setting: then `C[C@@H](c1ccccc1)N1C(=O)[C@H]2[C@@H]3[C@H](O)C=CC(=O)[C@H]3CC[C@H]2C1=O`, with “inactive”; and `CO[C@@H]1COC(=O)C/C=C\[C@H](C)COC(=O)[C@H](C)NC(=O)C/C=C\[C@H]1C`, with “inactive”. `CO/N=C(\C)CCN1CCCc2nc(C)c(C)cc21`: the Potency is 3.98 µM (active).
